From PubChem BioAssay (Tox21)
Values joined by “and” are separate entries in the source; they are usually repeats but may differ in a detail not shown here. Equal entries are not always repeated. Where a structure was tested more than once in an assay, its records may differ in their call. Active and inactive are the calls of the source. Where a call stands in place of a potency, no number is given. The call rests on the fitted dose curve.

Biological target: Acetylcholinesterase (Homo sapiens) (UniProt P22303)
Test: Acetylcholinesterase (AChE) small molecule antagonists: enzyme-based qHTS assay (AID 1347397); further: nearly all actives have a fitted effect of over 55% in size
Details: Potency: AChE enzyme activity inhibition; series mostly up to 115 µM
Text: National Center for Advancing Translational Sciences [NCATS]
Division of Preclinical Innovation [DPI]
U.S. Environmental Protection Agency [EPA]
National Institutes of Environmental Health Sciences [NIEHS]
National Toxicology Program [NTP]
U.S. Food and Drug Administration [FDA]
Acetylcholinesterase (AChE) is the primary cholinesterase in the body that hydrolyzes a key neurotransmitter, acetylcholine. Inhibition of AChE activity can lead to neurotoxicity. The known inhibitors include organophosphorous pesticides (OP), chemical warfare agents, drugs, and various phytochemicals.
An enzyme-based assay with the recombinant human AChE and Amplite Colormetric acetylcholinesterase assay kit (AAT Bioquest, Sunnyvale, CA) was used to evaluate the chemicals in the Tox21 10K library that inhibit AChE activity. The assay uses 5, 5-dithiobis-(2-nitrobenzoic acid) (DTNB) to quantify the thiocholine produced from the hydrolysis of acetylthiocholine by AChE.
Tox21 Assay Protocol Summary:
For the enzyme-based AChE assay, recombinant human AChE (50 mU/mL) in 4 uL/well was dispensed into black, clear-bottom 1536-well plates using a Multidrop Combi dispenser (Thermo Scientific, MA). Then, 23 nL of compound or DMSO (vehicle control) was transferred into the assay plates by a Pintool Station (Wako Automation, CA). The plates were incubated for 30 min at room temperature, followed by the addition of 4 uL of colorimetric detection cocktail solution (DTNB, acetylthiocholine) into each well using a Flying Reagent Dispenser (Beckman Coulter, CA) and then 10 min incubation at room temperature.
Potency means the concentration at half of the fitted maximal effect.

Sequence of Acetylcholinesterase (Homo sapiens) (P22303 whole entry, looked up): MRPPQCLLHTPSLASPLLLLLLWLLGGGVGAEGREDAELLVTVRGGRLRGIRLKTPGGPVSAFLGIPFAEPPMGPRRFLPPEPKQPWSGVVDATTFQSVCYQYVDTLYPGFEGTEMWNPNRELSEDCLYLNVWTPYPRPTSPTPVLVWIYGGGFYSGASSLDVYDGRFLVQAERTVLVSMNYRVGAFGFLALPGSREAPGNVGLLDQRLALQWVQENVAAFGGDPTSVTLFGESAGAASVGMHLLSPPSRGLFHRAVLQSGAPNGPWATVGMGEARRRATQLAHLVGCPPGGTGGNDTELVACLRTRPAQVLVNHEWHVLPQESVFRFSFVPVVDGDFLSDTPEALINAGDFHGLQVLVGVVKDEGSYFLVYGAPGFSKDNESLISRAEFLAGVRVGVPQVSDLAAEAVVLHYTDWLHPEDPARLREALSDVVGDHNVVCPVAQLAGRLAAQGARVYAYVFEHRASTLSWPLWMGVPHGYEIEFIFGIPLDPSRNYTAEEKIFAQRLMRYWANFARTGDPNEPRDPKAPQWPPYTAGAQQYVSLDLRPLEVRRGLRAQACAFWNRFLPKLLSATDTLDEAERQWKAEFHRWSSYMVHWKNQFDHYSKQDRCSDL

Row | Compound | Potency
1 | CN(C)C(=O)Nc1cccc(C(F)(F)F)c1 | inactive
2 | Nc1ncc([N+](=O)[O-])s1 | inactive
3 | Cc1cccc(C)c1NC(=O)CN1CCCC1=O | inactive
4 | Nc1nc(N)nc(NC2CC2)n1 | inactive
5 | C[C@H]1C(=O)O[C@@H]2CCN3CC=C(COC(=O)[C@](C)(O)[C@]1(C)O)[C@H]23 | inactive
6 | CC(C)CCCCCCOC(=O)c1ccccc1C(=O)OCCCCCCC(C)C | inactive
7 | CNC(=O)O/N=C(\SC)C(=O)N(C)C | 2.45 µM (active) and 2.82 µM (active)
8 | N#CN=C(N)N | inactive
9 | Nc1cc(Cl)cc(Cl)c1 | inactive
10 | Nc1cccc(Cl)c1 | inactive
11 | Cc1cccc(N)c1 | inactive
12 | CNc1cnn(-c2cccc(C(F)(F)F)c2)c(=O)c1Cl | inactive
13 | N#Cc1cccc(C#N)c1 | inactive
14 | O=C/C=C/c1ccccc1 | inactive and 64 µM (active)
15 | CN(C)CCC#N | inactive
16 | OCC(O)CCl (stereo not given) | inactive
17 | CCCOC(=O)c1ccccc1C(=O)OCCC | inactive
18 | Cc1ccc(O)c(C)c1 | inactive
19 | C=CC(=O)OCCCCCC(C)C | inactive
20 | O=[N+]([O-])c1ccc(Cl)cc1 | inactive

Row | Compound | Potency
21 | COP(=S)(OC)SCN1C(=O)c2ccccc2C1=O | inactive
22 | C=C(C)C(=O)OCC(CC)CCCC (stereo not given) | inactive
23 | CCOP(=S)(OCC)Oc1ccc([N+](=O)[O-])cc1 | 24.5 µM (active)
24 | COc1nc(NC(C)C)nc(NC(C)C)n1 | inactive
25 | C[C@]12CC[C@H](O)CC1=CC[C@@H]1[C@@H]2CC[C@]2(C)C(=O)CC[C@@H]12 | inactive
26 | CCOC(=O)CC(SP(=O)(OC)OC)C(=O)OCC (stereo not given) | 3.38 µM (active) and 5.64 µM (active)
27 | c1ccc2c(c1)CCCC2 | inactive
28 | FC(F)(F)c1ccc(Cl)cc1 | inactive
29 | CN1C(=O)CCS(=O)(=O)C1c1ccc(Cl)cc1 (stereo not given) | inactive
30 | CC(=O)C1CCOC1=O (stereo not given) | inactive
31 | Cl/C=C/Cl | inactive
32 | N#Cc1ccccn1 | inactive
33 | [N-]=[N+]=CC(=O)OC[C@H](N)C(=O)O | inactive
34 | CCNc1nc(Cl)nc(NC(C)C)n1 | inactive
35 | CC(C)c1cccc(C(C)C)c1O | inactive
36 | CC(=O)/C=C/c1ccccc1 | inactive
37 | O=[N+]([O-])c1ccc(Cl)c(Cl)c1 | inactive
38 | C=CC#N | inactive
39 | Clc1cnc(Oc2ccc(Oc3ncc(Cl)cc3Cl)cc2)c(Cl)c1 | inactive
40 | C=CCN=C=S | inactive
